Measured values taken from PubChem BioAssay AID492967 (ICCB-Longwood Screening Facility, Harvard Medical School, 2010).
“And” between values parts separate entries of the source, which are not always exact repeats. Equal values may be shown once. The campaign covered roughly 140,000 compounds. About 320 (0.23%) were called active. Rule as the data show it: active = z-score mostly below about -2.9 (no sharp cut-off); inactive = mostly above about -1.9. The list comes from a sample in which actives are over-represented; it also holds similar structures and randomly drawn compounds. Some compounds were tested as several samples or in several runs, with calls that do not always agree.

Tested on: CapD gamma-glutamyltranspeptidase (Bacillus anthracis Ames Ancestor)
Assay: inhibition of CapD gamma-glutamyltranspeptidase – biochemical, fluorescence intensity, primary screen (AID 492967)
Settings: purified CapD enzyme, fluorescence intensity read-out; stronger effect = lower value

| SMILES | z-score |
| --- | --- |
| CCN(c1ccccc1)S(=O)(=O)c1cc2c(cc1C)n(C)c(=O)c(=O)n2C | 4.49 (inactive) |
| COc1ccc(C2CC(=O)C3=C(C2)Nc2ccc4ccccc4c2C3c2ccc3c(c2)OCO3)cc1 (stereo not given) | 1.5 (inactive) |
| COc1ccccc1N1CCN(c2ncnc3sc(C(=O)Nc4ccc5c(c4)OCCO5)c(C)c23)CC1 | -0.055 (inactive) |
| CC(C)CCOc1ccc(C(=O)C(C)C)cc1 | 0.445 (inactive) |
| COc1cc2c(C(=O)NCCC(C)C)cn(C)c(=O)c2cc1OC | 0.63 (inactive) |
| CC(C)C(=O)Nc1c2c(nn1-c1ccccc1)CSC2 | 0.225 (inactive) |
| C=CCN(C(=O)c1ccc(N2CC3CC(C2)c2cccc(=O)n2C3)c(NC(=O)c2ccc(OC)cc2)c1)c1ccccc1 (stereo not given) | -0.49 (inactive) |
| CC1CCN(c2nc3nonc3nc2Nc2cccc(Br)c2)CC1 | 0.265 (inactive) |
| CC(C)(C)c1ccc(OCCCn2c(=O)sc3ccccc32)cc1 | 0.35 (inactive) |
| CC1CCN(CC(=O)N2c3ccccc3C(C)(c3ccccc3)CC2(C)C)CC1 (stereo not given) | 0.18 (inactive) |
| O=C1CC(c2c(Cl)cccc2Cl)c2ccc3ccccc3c2N1 (stereo not given) | 0 (inactive) |
| O=C(CC(NCc1ccco1)C(=O)O)Nc1cccc(C(F)(F)F)c1 (stereo not given) | -0.155 (inactive) |
| O=c1oc2ccccc2cc1-c1nc(-c2ccc(Cl)cc2)cs1 | 0.955 (inactive) |
| N#CC(=C1C(=O)c2ccccc2C1=O)c1nc2ccccc2[nH]1 | -4.36 (active) |
| O=c1[nH][nH]c(=O)c2c(N=Cc3c[nH]c4ccccc34)cccc12 | 57.4 (inactive) |
| COc1cc(C(=O)Nc2c3c(nn2-c2cccc(C)c2C)CS(=O)(=O)C3)cc(OC)c1OC | 0.345 (inactive) |
| Nc1c(C(=O)O)noc1C(=O)c1ccccc1 | 2.44 (inactive) |
| CN(c1ncnc2c1nc1n2CCCCC1)C1CCCCC1 | 0.88 (inactive) |
| CCOC(=O)C1C(=O)CN(c2ccccc2)C1=O (stereo not given) | 2.06 (inactive) |
| Cc1cccc(-c2noc(-c3ccc(OC(F)(F)F)cc3)n2)c1 | -0.145 (inactive) |

| SMILES | z-score |
| --- | --- |
| O=C(CN1CCN(c2ccc([N+](=O)[O-])cn2)CC1)Nc1ccc2c(c1)OCO2 | -0.23 (inactive) |
| CC1(C)OCC([C@H]2O[C@@H]3OC(C)(C)OC3C2OC(=O)Nc2ccc(Cc3ccc(NC(=O)OC4C5OC(C)(C)O[C@H]5O[C@@H]4C4COC(C)(C)O4)cc3)cc2)O1 (stereo not given in full) | -0.275 (inactive) |
| O=C(NCCO)c1ccc(/C=N/O)nc1 | 0.075 (inactive) |
| COc1ccc(CN2C(=O)CC(C(=O)Nc3ccc(F)cc3)SC2=Nc2ccccc2)cc1 (stereo not given) | -0.02 (inactive) |
| CCC1CCCCN1C(=O)CSc1ccc(C)cc1 (stereo not given) | -0.23 (inactive) |
| COc1ccccc1C1CCN(C(=O)c2ccccc2C(F)(F)F)CC1 | 0.315 (inactive) |
| O=C(Nc1nccs1)c1cc(=O)c2ccccc2o1 | -0.41 (inactive) |
| Cc1ccc(N2CCN(c3ccccc3)CC2)nn1 | -0.315 (inactive) |
| O=C1C2C3c4ccccc4C(c4ccccc43)C2C(=O)N1c1ccccc1Cl (stereo not given) | 0.425 (inactive) |
| COc1ccc([N+](=O)[O-])cc1/C=C1\C(=O)NC(=O)N(c2ccc(Cl)cc2)C1=O | -0.64 (inactive) |
| Cc1nc2ccccc2n1CC1CC1(Cl)Cl (stereo not given) | -0.66 (inactive) |
| CCOC(=O)c1ccc(N2N=C(C(F)(F)F)/C(=C/c3cc(Cl)c(O)c(OC)c3)C2=O)cc1 | -0.22 (inactive) |
| COc1ccc2oc(=O)c(C(=O)O)cc2c1 | 31.1 (inactive) |
| COc1ccc2nc3oc(C(=O)NC4CC4)cc3cc2c1 | 3.45 (inactive) |
| CC(C)NC(=O)CN1CCN(S(=O)(=O)c2cc(Cl)ccc2Cl)CC1 | -0.36 (inactive) |
| COc1ccc2nc(SCC(=O)Nc3cc(NC(=O)CSc4nc5ccc(OC)cc5[nH]4)cc(C(=O)O)c3)[nH]c2c1 | -1.48 (inactive) |
| Fc1ccccc1-c1nc(N2CCC3(CC2)OCCO3)c2ccccc2n1 | -0.275 (inactive) |
| O=C(c1ccccc1)C(O)c1c[nH]c2ccccc12 (stereo not given) | 0.51 (inactive) |
| N#C/C(=C\C=C\c1ccccc1)c1nc2ccccc2[nH]1 | 2.54 (inactive) |
| COc1cccc(C(=O)c2cc3ccc(O)cc3oc2=O)c1 | -6.04 (active) |

| SMILES | z-score |
| --- | --- |
| CCO/C=C1\C(=O)N(c2ccc(C)cc2C)C(=O)c2cc(OC)ccc21 | 0.06 (inactive) |
| CN(C)/C=C/C(=O)C(Cc1ccc(Cl)cc1)Cc1ccc(Cl)cc1 | -0.33 (inactive) |
| CCOc1cccc2cc(C(=O)Nc3ccc(Oc4ccccc4)cc3)c(=O)oc12 | 1.48 (inactive) |
| O=C(O)c1cc2ccccc2c(=O)s1 | 0.97 (inactive) |
| O=[N+]([O-])c1ccc(-c2ccc(-c3[nH]c(-c4cccc([N+](=O)[O-])c4)nc3-c3ccccc3)cc2)cc1 | 0.025 (inactive) |
| O=C(CSc1ccc(Cl)cc1)N1CCC(C(F)(F)F)CC1 | 0.56 (inactive) |
| Cc1c(NC(=O)c2cccnc2)c(=O)n(-c2ccccc2)n1C | -0.255 (inactive) and -5.24 (active) |
| CC(C)(C)NC(=S)NNc1c(Cl)cncc1Cl | 0.41 (inactive) |
| O=C(COC(=O)c1ccccc1)Nc1ncc(Cl)cc1Cl | 0.31 (inactive) |
| Cc1cccc(-n2nc3c(c2NC(=O)/C=C\c2ccco2)CSC3)c1C | -4.94 (active) |
| O=C(COc1ccccc1)NCCc1nc2ccccc2n1Cc1ccccc1 | -8.12 (active) |
| O=c1c(-c2cc3ccccc3o2)[n+]([O-])c2ccccc2n1O | 2.82 (inactive) |
| COc1cc(Br)c(C2C(C(=O)OCCOc3ccccc3)=C(C)NC3=C2C(=O)CCC3)cc1OC (stereo not given) | 22.1 (inactive) |
| Cc1cc(=O)oc2c3c(ccc12)OCN(c1ccccc1Cl)C3 | 21.1 (inactive) |
| CC(=O)Nc1ccccc1C(=O)OCC(=O)Nc1nc2ccccc2s1 | -0.695 (inactive) |
| CCCCCNC(=O)c1ccc2c(c1)[nH]c(=S)n1c3ccccc3nc21 | -0.3 (inactive) |
| O=C(c1ccc(Cn2c(=S)[nH]c3ccc(Br)cc3c2=O)cc1)N1CCN(C(=O)c2ccco2)CC1 | 0.025 (inactive) |
| COc1ccc(OC)c(/C=N/NC(=O)c2cn(C)c3ccccc23)c1 | 14.4 (inactive) |
| O=C(NCCCN1CCCCC1)c1cc(-c2ccncc2)nc2ccccc12 | 0.14 (inactive) |
| O=C(O)CC(CC(=O)Oc1ccccc1N1CCCC1)c1ccccc1 (stereo not given) | -0.435 (inactive) |
